# Assay results reported in PubChem BioAssay (Tox21).
# Inconclusive results are not listed. Unmarked numbers belong to inactive results. The call rests on the fitted dose curve; in most records, active means well fitted activation curve with a large enough effect in the repeat runs; inconclusive means weak or mixed curves; inactive means flat fitted curve, though single readings scatter.
# Test: A CellTox Green Cytotoxicity Assay to monitor cytotoxicity in HEK293 cells - 24 hour (AID 1224875); further: nearly all actives have a fitted effect of over 45% in size
# Conditions: CellTox Green fluorescence; series mostly up to 76.8 µM; activity change: at the top concentration
# Source text: National Center for Advancing Translational Sciences [NCATS]
# NIH Chemical Genomics Center [NCGC]
# U.S. Environmental Protection Agency [EPA]
# National Institutes of Environmental Health Sciences [NIEHS]
# National Toxicology Program [NTP]
# Cell-based models are critical for drug discovery. Determining the natural cytotoxic effects resulting from test compounds is an essential research activity. A CellTox Green Cytotoxicity Assay to monitor cytotoxicity in real time of continues cell culture during 40 hours of the compound treatment was used to screen Tox21 10K library compounds in Hek293 cells. CellTox Green Cytotoxicity Assay is a nonlytic, homogeneous, biofluorescent method to measure cytotoxicity in cell culture after experimental manipulation. The assay system uses a proprietary asymmetric cyanine dye that is excluded from viable cells but preferentially stains the dead cell's DNA. […] Viable cells produce no appreciable increases in fluorescence. Therefore, the fluorescence signal produced by the binding interaction with dead cell DNA is proportional to cytotoxicity.
# The mixture of Hek293 cell suspension and reagents were dispensed at 600cells/6 ul/well in 1536-well tissue culture treated black solid bottom plates using a Multidrop dispenser. After the assay plates were incubated at a 37 C/5% CO2 incubator for 5 hours, 23 nL of compounds dissolved in DMSO, positive and negative controls was transferred to the assay plate by a pintool work station. The plates were incubated at 37 C for 40 hours. The fluorescence intensity were measured at 0h, 8h, 16h, 24h, 32h and 40h time points using ViewLux plate reader during compound treatment.
# On the % scale 0 is the no-effect control and ±100 the full control effect.
row,Structure (SMILES),activity change
1,NC(=O)CCCCC1CCSS1 (stereo not given),"-16.1% [at 35.3 µM, stronger effect = higher value]"
2,Nc1nc(F)nc2c1ncn2[C@@H]1O[C@H](CO)[C@@H](O)[C@@H]1O,"-1.26% [at 35.3 µM, stronger effect = higher value]"
3,CCCCCCC(CCCCCCCCCCC(=O)OCC(COC(C)=O)OC(C)=O)OC(C)=O (stereo not given),"-17.9% [at 35.3 µM, stronger effect = higher value]"
4,CN(C)CCOC(c1ccc(Cl)cc1)c1ccccn1 (stereo not given),"1.52% [at 35.3 µM, stronger effect = higher value]"
5,C=CC(=O)OCCCCCC,1.14%
6,CN(C)CCn1nnnc1SCC1=C(C(=O)O)N2C(=O)[C@@H](NC(=O)Cc3csc(N)n3)[C@H]2SC1,"6.35% [at 35.3 µM, stronger effect = higher value]"
7,CC(C)(C)OC(=O)N1C[C@@H](F)C[C@H]1C(=O)O,0.436%
8,CC(C)[N+](C)(C)CC(O)COc1cccc2ccccc12 (stereo not given),"-18.5% [at 35.3 µM, stronger effect = higher value]"
9,Oc1cc(O)c2c(c1)O[C@H](c1ccc(O)c(O)c1)[C@H](O)C2,"-1.71% [at 35.3 µM, stronger effect = higher value]"
10,CC(C)c1ccc2oc3nc(N)c(C(=O)O)cc3c(=O)c2c1,"12.9% [at 35.3 µM, stronger effect = higher value]"
11,NC(CS)C(=O)O (stereo not given),"-14.2% [at 35.3 µM, stronger effect = higher value]"
12,C#CC(C)(O)CC(C)C (stereo not given),-11.7%
13,COC[C@H](c1ccc(C(F)(F)F)cc1)N1CCN(C2(C)CCN(C(=O)c3c(C)ncnc3C)CC2)C[C@H]1C,"2.28% [at 35.3 µM, stronger effect = higher value]"
14,COc1ccc(N=[N+]([O-])c2ccc(OC)cc2)cc1,-14.7%
15,C=CCOc1nc(OCC=C)nc(OCC=C)n1,-0.901%
16,Cc1ccc(N)cc1[N+](=O)[O-],-0.664%
17,CC(C)[C@H](N)C(=O)OCCOCn1cnc2c(=O)[nH]c(N)nc21,"-19.1% [at 35.3 µM, stronger effect = higher value]"
18,CC12CCC(CC1=O)C2(C)C (stereo not given),16.7%
19,Cc1cc(C)c(NC(=O)CN(CC(=O)O)CC(=O)O)c(C)c1Br,"1.78% [at 35.3 µM, stronger effect = higher value]"
20,CCCCCCCCCCC1CO1 (stereo not given),-8.4%

row,Structure (SMILES),activity change
1,O=C1OC(=O)c2cc([N+](=O)[O-])ccc21,-3.84%
2,CCn1cc(C(=O)O)c(=O)c2cc(F)c(N3CCN(C)CC3)cc21,"-4.84% [at 15.8 µM, stronger effect = higher value]"
3,CC(C)=CCC/C(C)=C/C(=O)O,-22.5%
4,CCCCCCCCCCCl,-0.62%
5,CC(C)(O)C(=O)c1ccc(OCCO)cc1,-3.78%
6,OCCN1C[C@H](O)[C@@H](O)[C@H](O)[C@H]1CO,"-6.01% [at 35.3 µM, stronger effect = higher value]"
7,CNC(=O)c1c(I)c(NC(=O)CCCCC(=O)Nc2c(I)c(C(=O)O)c(I)c(C(=O)NC)c2I)c(I)c(C(=O)O)c1I,"-5.89% [at 35.3 µM, stronger effect = higher value]"
8,CCCCCCCCCCCCCCC,2.75%
9,CC(=O)CCc1ccc(O)cc1,-1.37%
10,CCC(C(=O)NC(N)=O)c1ccccc1 (stereo not given),-11.3%
11,CC(C)(O)Cc1ccccc1,0.954%
12,C=CCOCC(O)CS(=O)(=O)O (stereo not given),-16.2%
13,COC(=O)c1ccc(C(=O)OC)c(C(=O)OC)c1,-2.87%
14,CCCc1ccc(N)cc1,-5.65%
15,CC(C)CCCC(C)NCCC(C)C (stereo not given),"0.0216% [at 35.3 µM, stronger effect = higher value]"
16,CCCCN(CCO)CCO,-3.04%
17,COC(=O)[C@H]1[C@H]2C[C@@H]3c4[nH]c5cc(OC)ccc5c4CCN3C[C@H]2C[C@@H](OC(=O)COc2ccc(OC)cc2)[C@@H]1OC,"14.3% [at 35.3 µM, stronger effect = higher value]"
18,O=C1CC2(CCCC2)CC(=O)N1,"-18.8% [at 35.3 µM, stronger effect = higher value]"
19,CCCCc1ccc2cccc(S(=O)(=O)O)c2c1,-12.3%
20,CC(=O)OC(C)(C)C,-14.2%
